Data reported in PubChem BioAssay AID493169 (National Center for Advancing Translational Sciences (NCATS), 2011).
Records with an inconclusive call do not appear. The source made the active and inactive calls. Calls follow the shape of the dose curve; as a rule, active = well fitted inhibition curve with a large enough effect; inconclusive = small, poorly fitted or top-dose-only effect; inactive = flat fitted curve, though single readings scatter.

Assay: CHOP2 Reporter Counterscreen Assay for Inhibitors of Ubiquitin-specific Protease USP2a;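 also: activated enterokinase alone at 50 pM in a cell-free format rather than USP2a or CHOP2; nearly all actives have a fitted effect of over 55% in size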
Details: purified enterokinase, fluorogenic substrate, 485/531 nm; series mostly up to 38.3 µM; activity change, negative = inhibition: at the top concentration
How it was run: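 Cell-free counterscreen with pre-activated enterokinase alone (50 pM final) in 20mM Tris-HCl pH 8.0, 2mM CaCl2, 2mM beta-mercaptoethanol, 0.05% CHAPS; compound preincubation 30 min RT, reporter substrate 25nM final, fluorescence read after 10 min (Ex 485/Em 531).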
% is scaled to controls: 0 for no effect and ±100 for the full control effect; potency is read from the fitted curve at half-maximal effect.

Row | SMILES | activity change, negative = inhibition | Potency
1 | C/C(=N/NC(=O)c1cc2ccccc2cc1O)C1C(=O)c2ccccc2C1=O | -9.31% (inactive) | –
2 | C#CCOCCOCCOCCNc1nc(N2CCN(C(=O)CCCCCCCCCCNC(=O)Cn3cc(CCCCCN)nn3)CC2)nc(N2CCN(C(=O)CCCCCCCCCCNC(=O)[C@H](CO)n3cc(CCCCCN)nn3)CC2)n1 | – | 11.2 µM (active)
3 | O=C(O)/C=C/c1ccc(S(=O)(=O)Nc2ccccc2C(=O)Nc2ccc(F)cc2)cc1 | -6.94% (inactive) | –
4 | O=C(Nc1ccccc1)c1cc(Cl)nc2ccccc12 | 2.73% (inactive) | –
5 | CCn1c(COc2ccc(C)cc2)nnc1SCC(=O)Nc1ccc2c(c1)OCCO2 | 0.498% (inactive) | –
6 | Cc1ccc2[nH]c3c(c2c1)CN(C(=O)CN1CCSCC1)CC3 | 13.7% (inactive) | –
7 | C=CCn1c(NCc2cc(C)ccc2O)nc2ccccc21 | 2.52% (inactive) | –
8 | COC(=O)c1[nH]c2ccc(C)cc2c1NC(=O)CN1CCCc2ccccc21 | – | 10 µM (active)
9 | Cc1ccc2oc(=O)c3cnn(CC(=O)NCCCOC(C)C)c3c2c1 | -0.662% (inactive) | –
10 | Cc1c(NC(=O)C2CCCN(S(=O)(=O)c3cnc[nH]3)C2)c(=O)n(-c2ccccc2)n1C (stereo not drawn) | 0.344% (inactive) | –
11 | O=C(NCCC1=CCCCC1)C1CCCN(S(=O)(=O)c2cnc[nH]2)C1 (stereo not drawn) | -0.374% (inactive) | –
12 | OCCN(Cc1ccccc1)c1ncnc2sccc12 | 2.84% (inactive) | –
13 | CCOc1ccc(-c2ccc(/C=C3/C(=N)N4C(C)=CSC4=NC3=O)o2)c([N+](=O)[O-])c1 | -15.5% (inactive) | –
14 | COc1ccc(-c2nc(C#N)c(NCC3CCCO3)o2)cc1OC (stereo not drawn) | -2.04% (inactive) | –
15 | CCc1cc2cccc(C)c2nc1SCC(=O)N1CCN(C(=O)c2ccco2)CC1 | -3.06% (inactive) | –
16 | Cc1ccc(CNC(=O)CCNS(=O)(=O)c2ccc(C)cc2)cc1 | 2.86% (inactive) | –
17 | CCOc1ccc(CCn2c(-c3ccco3)nc3ccccc3c2=O)cc1OCC | 4.41% (inactive) | –
18 | CCn1c2ccccc2c2nc3ccccc3nc21 | 2.3% (inactive) | –
19 | CCCCC1NC(C(=O)O)CS1 (stereo not drawn) | 2.37% (inactive) | –
20 | Cc1cccc(Nc2nc(NCc3ccco3)c3ccccc3n2)c1 | -15.7% (inactive) | –
21 | O=C(OCc1ccccc1)C1CCCN1C(=O)c1cccs1 (stereo not drawn) | 8.05% (inactive) | –
22 | CC(C)CC(=O)Nc1cccc(-c2nc3ccccc3o2)c1 | -0.733% (inactive) | –
23 | CC(OC(=O)c1nsc(Cl)c1Cl)C(=O)NCc1ccco1 (stereo not drawn) | -2.69% (inactive) | –
